The source of these data is PubChem BioAssay.

The structures appear in SMILES notation. The source made the active and inactive calls.

Assay [1] is described as follows: A549 cell viability effects, profiling panel, calcein-AM fluorescence, 48 h, basal (AID 1162). As to conditions: higher = more signal.
Assay [2] is described as follows: adipocyte viability effects, profiling panel, cell-based, 3T3-L1 adipocytes, calcein-AM fluorescence, 48 h, basal (AID 1163). As to conditions: 3T3-L1 adipocytes viability, higher = more signal.
Assay [3] can be described thus: HepG2 cell viability effects, profiling panel, calcein-AM fluorescence, 48 h, basal (AID 1164). As to conditions: higher = more signal.
A short description of assay [4]: MM1S cell viability effects, profiling panel, calcein-AM fluorescence, 48 h, basal (AID 1165).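 Note: viability of MM1S multiple myeloma cells under basal unstimulated conditions.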 The note with it: higher = more signal.
Assay [5] can be described thus: basal RPMI8226 viability, no added stimulus, profiling panel, cell-based, calcein-AM fluorescence, 48 h, PK04 Diversity Set (AID 1166).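 Note: cells grown under basal conditions without added stimulus.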 As to conditions: RPMI8226 myeloma viability, higher = more signal.
Assay [6] is described as follows: basal HepG2 mitochondrial membrane potential changes, profiling panel, cell-based, JC-1 fluorescence, 24 h, 100 nL compound (AID 1167). As to conditions: higher = more signal.
Assay [7] is described as follows: basal 3T3-L1 adipocyte mitochondrial potential changes, profiling panel, cell-based, JC-1 fluorescence, 3T3-L1 adipocytes, 24 h, 100 nL compound (AID 1168). As to conditions: JC-1 mitochondrial fluorescence, higher = more signal, called active from +8 up or from −8 down.
Assay [8] can be described thus: basal RPMI8226 mitochondrial membrane potential changes, profiling panel, cell-based, JC-1 fluorescence, 24 h, 100 nL compound (AID 1169). As to conditions: RPMI8226 myeloma, JC-1 mitochondrial potential fluorescence, higher = more signal.
Assay [9] is described as follows: basal MM1S mitochondrial membrane potential changes, profiling panel, cell-based, JC-1 fluorescence, 24 h, 100 nL compound (AID 1170). As to conditions: higher = more signal.
Assay [10] in a line: A549 lung cancer cell viability effects, profiling panel, resazurin fluorescence, 24 h, PK04 Diversity Set (AID 1171). As to conditions: higher = more signal, called active from +8 up or from −8 down.
Note: test concentration not given here.

For the compound `CO[C@@H]1COC(=O)[C@H](COCc2ccccc2)NC(=O)CC=C[C@@H](C)[C@H](OC)COC(=O)[C@@H](C)NC(=O)CC=C[C@H]1C`, the z-score in assay [1] is 0.759; in [2], 0.0006; in assay [3], 0.56; in assay [4], 0.208; in [5], -1.54; in [6], 0.648. Also, the z-score is -0.828 (inactive) in [7], 0.402 in assay [8], -0.343 in [9] and 0.846 (inactive) in [10].

`COc1cccc([C@H](O)Cn2cc(-c3ccc(CON=C(C)C)cc3)nn2)c1`: the z-score is 0.445 in assay [1]; -0.374 in assay [2]; 0.206 in [3]; 1.22 in [4]; 0.157 in assay [5]; -0.803 in assay [6]. Besides, the z-score in assay [7] was 0.706 (inactive); in [8], -0.0682; in assay [9], -0.544; in [10], -0.409 (inactive).

Consider `CCOC(=O)CCN1C(=O)[C@H]2[C@H]3[C@H](O)[C@H](O)CC(=NO[C@@H]4O[C@H](CO)[C@@H](O)[C@H](O)[C@H]4O)[C@@H]3CC[C@H]2C1=O`, for which the z-score is 0.816 in assay [1]; -0.0641 in assay [2]; 1.19 in assay [3]; -0.269 in assay [4]; 0.238 in assay [5]; -0.0782 in [6]. The z-score in [7] is -0.0421 (inactive); in assay [8] it was 0.577; in [9] it was -1.45; in assay [10], -0.765 (inactive).

On to `C[C@@H](c1ccccc1)N1C(=O)[C@H]2[C@H]3[C@H](O)[C@H](O)CC(=NNC(=O)OCc4ccccc4)[C@@H]3CC[C@H]2C1=O`, for which the z-score was -0.18 in assay [1]; -0.506 in assay [2]; -0.468 in [3]; 0.399 in assay [4]; -0.253 in assay [5]; -0.604 in assay [6]. The z-score is -0.762 (inactive) in assay [7], 0.102 in assay [8], -0.998 in assay [9] and -0.427 (inactive) in assay [10].

Turning to `CCOC(=O)NN=C1C[C@@H](O)[C@@H](O)[C@@H]2[C@@H]3C(=O)N(c4ccc(F)cc4F)C(=O)[C@@H]3CC[C@H]12`, the z-score was -0.999 in assay [1]; 1.01 in assay [2]; -0.925 in assay [3]; 0.593 in assay [4]; -0.895 in assay [5]; 1.11 in assay [6]. Further, the z-score is -0.734 (inactive) in assay [7], 0.14 in assay [8], -0.354 in [9] and 0.745 (inactive) in assay [10].

As for `COC(=O)CC=C[C@@H](C)[C@@H](C=NOC(C)CN1CCCCc2nc(C)c(C)cc21)NS(=O)(=O)c1ccc(C)cc1` (stereo not given in full), the z-score in [1] was -0.366; in assay [2], 0.61; in [3] it was 0.0477; in assay [4] it was 0.0238; in [5] it was -0.141; in [6], -0.246. Also, the z-score is -0.442 (inactive) in [7], -1.02 in assay [8], -0.0131 in assay [9] and -0.204 (inactive) in assay [10].

As for `COCC#Cc1ccc([C@@H]2N[C@H](C(=O)O)CC[C@H]2C)cc1`, the z-score in [1] is 0.681; in assay [2], -0.269; in [3], 0.654; in assay [4] it was 0.391; in [5], 1.14; in [6] it was 0.816. Besides, the z-score in assay [7] is 0.727 (inactive); in assay [8], -0.859; in assay [9], 0.839; in assay [10], -0.488 (inactive).

With `C[C@@H](c1ccccc1)N1C(=O)[C@H]2[C@H]3[C@H](O)[C@H](O)CC(=NOCc4ccccc4)[C@@H]3CC[C@H]2C1=O`, the z-score in [1] was 0.048; in assay [2], -0.0375; in [3], -0.628; in assay [4], 0.67; in [5], -2.15; in [6], -0.265. Moreover, the z-score in assay [7] was -0.985 (inactive); in assay [8], -0.0343; in assay [9] it was 0.645; in [10] it was -0.273 (inactive).

`C#CCCCON=C1[C@H]2CCn3c(=O)n(Cc4cc5c(cc4Cl)OCO5)c(=O)n3[C@H]2[C@H](O)[C@@H]2O[C@H]12`: the z-score in [1] is 0.328; in [2], -0.237; in [3] it was 0.484; in [4], -0.0822; in assay [5] it was 0.644; in [6], -0.663. In addition, the z-score is -1.1 (inactive) in assay [7], -0.123 in assay [8], 0.00911 in assay [9] and -0.188 (inactive) in [10].

Turning to `CCOC(=O)[C@H](CC(C)C)NC(=O)CCC1CC(OC(=O)NCc2ccc3c(c2)OCO3)CC2(CCCC(COC(=O)NCCc3ccc(Cl)cc3)O2)O1` (stereo not given in full), the z-score in assay [1] was 0.0432; in assay [2] it was -0.179; in [3] it was 0.0309; in assay [4], -0.986; in assay [5], 0.415; in [6] it was -0.253. Moreover, the z-score in assay [7] is 0.526 (inactive); in assay [8], -0.966; in assay [9] it was -0.238; in assay [10], 0.39 (inactive).

Consider `COC(=O)CC=C[C@@H](C)[C@@H](C=NOC(C)CN1CCCc2nc(C)c(C)cc21)NS(=O)(=O)c1ccc(C)cc1` (stereo not given in full), for which the z-score in [1] is 0.969; in assay [2], -0.176; in assay [3] it was 0.0666; in assay [4], -1.08; in [5], -0.427; in assay [6] it was -0.486. Besides, the z-score in assay [7] is -0.774 (inactive); in assay [8], 0.462; in [9], -0.534; in assay [10] it was -0.726 (inactive).

On to `COC(=O)[C@H](C)NC(=O)CCC1CC(OC(=O)NCc2cccc3ccccc23)CC2(CCCC(COC(=O)NCCC(C)C)O2)O1` (stereo not given in full), for which the z-score in [1] is 0.505; in assay [2] it was -0.0667; in [3], -1.75; in assay [4], -3.38; in assay [5] it was -3.49; in [6] it was -0.653. Also, the z-score in assay [7] was 0.112 (inactive); in assay [8], -0.51; in assay [9] it was -1.82; in assay [10], 0.236 (inactive).

With `COc1ccc(OC[C@@H](CO)OC)cc1`, the z-score in [1] was 0.677; in assay [2], 0.363; in assay [3], 0.647; in assay [4] it was 0.124; in assay [5], -0.342; in assay [6], -0.15. Besides, the z-score in [7] was -0.321 (inactive); in assay [8], 0.104; in assay [9] it was 0.674; in assay [10], -0.551 (inactive).

In the case of `CC(CCC(=O)OC[C@H]1O[C@H](C#Cc2ccccc2)C=C[C@@H]1Oc1ccc(C)cc1)=NO[C@@H](C)c1cc(-c2c(C)cc(C)cc2C)no1`, the z-score was -0.355 in assay [1]; 0.777 in assay [2]; -0.338 in assay [3]; -0.0941 in [4]; -2.61 in assay [5]; 1.78 in [6]. Also, the z-score in assay [7] was -0.495 (inactive); in [8] it was 0.621; in assay [9] it was 0.114; in [10] it was -0.366 (inactive).
